This is an account of results in PubChem BioAssay AID488890 (Southern Research Specialized Biocontainment Screening …, 2010).

Hit rate of the full screen: of about 320,000 compounds, about 1,300 (0.41%) were called active. Inconclusive results (about 3%) are left out. No rule for the calls is given here. Not all results are given here. Results with a measured potency or affinity are listed apart.

The term inhibition denotes the relative decrease from the control value, in per cent.

The nature of this test: growth inhibition of non-replicating M. tuberculosis (AID 488890).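 Also: plate controls were DMSO cells for no effect and high antibiotic wells for full effect.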 The conditions noted are these: Mycobacterium tuberculosis non-replicating, at 25 µM, stronger effect = higher value.
As for `O=C(C1CCCN(S(=O)(=O)c2cccc3nsnc23)C1)N1CCN(c2ccccn2)CC1` (stereo not given), the inhibition stood at 16.4%.
Consider `CCCCN(C(=O)NCCCCCCNC(=O)N(CCCC)C1CCS(=O)(=O)C1)C1CCS(=O)(=O)C1` (stereo not given), for which the inhibition was -10.6%.
Take `COc1ccc(CC(=O)OCc2nnc(-c3ccccc3)o2)cc1`: the inhibition was found to be 66.7%.
As for `COc1cccc(C(Nc2ccccn2)c2oc(CO)cc(=O)c2O)c1` (stereo not given), the inhibition came to 8.94%.
In the case of `CC(=O)c1cccc(NC(=O)COc2ccccc2)c1`, the inhibition was determined as 54.2%.
The value for `CC(=O)Nc1ccc(/C=N/OCC(=O)Nc2ccc(C)cc2)cc1` was 31.8%; that for `CC(=O)Nc1cccc(OCC(=O)Nc2ccc(F)cc2)c1` was -6.82%.
With `CCOC(=O)c1cccc(NC(=O)COc2ccc([N+](=O)[O-])cc2)c1`, the inhibition was 73.8%.
The result for `CC(C)CNC(=O)c1cccc(NC(=O)COc2cccc([N+](=O)[O-])c2)c1` reads 16.2%; that for `O=C(COc1ccccc1)Nc1cccc(-c2nnc(-c3ccccc3)o2)c1`, 15.8%.
Regarding `O=C(COc1ccc(CO)cc1)Nc1ccc(F)cc1`, the inhibition was -2.12%.
Consider `CNC(=O)CO/N=C/c1ccc(N(C)C)cc1`, for which the inhibition is 3.3%.
The result for `Cn1c(N)c(C(=O)COC(=O)Cc2ccc(Br)cc2)c(=O)n(C)c1=O` reads 3.86%.
Consider `O=C(Cc1ccc(F)cc1)N1CCC(CC2CC(c3cccc(Br)c3)=NO2)(C(=O)NCC2CCCCC2)CC1` (stereo not given), for which the inhibition was found to be 37%.
Regarding `COc1ccc(-n2c(C)c(C)c3c(NCCCO)ncnc32)cc1`, the inhibition was -0.92%.
The result for `COc1ccc(-n2c(CN3CCN(C)CC3)nc3ccc([N+](=O)[O-])cc3c2=O)c(OC)c1` reads 1.89%.
For the molecule `COc1ccc(C(=O)CC(=O)C(=O)Nc2c(C)cccc2C)cc1`, the inhibition was found to be 78.4%.
For the molecule `O=C(C1CCN(S(=O)(=O)c2ccc(Br)cc2)CC1)N1CCOCC1`, the inhibition is -10.1%.
The value for `COC(=O)c1ccc(C)c(NC(=O)Cc2ccc([N+](=O)[O-])cc2)c1` was 21.2%; that for `COc1ccc(S(=O)(=O)N2CCC(C(=O)NCCOc3ccccc3F)CC2)cc1OC` was 24.4%; that for `COC(=O)COc1cccc(NC(=O)C(c2ccccc2)c2ccccc2)c1` was 3.23%.
As for `COC(=O)N/N=C/c1cccc(OCCSc2ccc(Cl)cc2)c1`, the inhibition was 74.7%.
The result for `CC(=O)Oc1ccc(/C=N/NC(=O)CCSc2ccccc2)cc1` reads 9.49%.
Turning to `CC(=O)Nc1cccc(OCC(=O)Nc2ccccc2)c1`, the inhibition was -8.67%.
Turning to `Cc1cc(NC(=O)CO/N=C/c2ccc3c(c2)OCO3)ccc1Br`, the inhibition was -0.49%.
Consider `O=C(COc1ccccc1F)Nc1ccc2c(c1)OCCO2`, for which the inhibition is 52.5%.
The result for `COc1ccc(/C=N/OCC(=O)Nc2ccc3c(c2)OCO3)c(OC)c1` reads 59.9%.
With `CCC(=O)c1ccc(OCC(=O)Nc2ccc3c(c2)OCCO3)cc1`, the inhibition was 69.5%.
The value for `COc1cc(OC)cc(C(=O)OCc2cc3ccccc3[nH]c2=O)c1` was -16%; that for `COc1ccc(NC(=O)/C(=C/c2cccs2)NC(=O)c2ccco2)cc1` was -0.67%.
